Source: article PMC4242493, “Sequence specificity incompletely defines the genome-wide occupancy of Myc”
Whole data set: some 33,000 sequences, median “normalized occupancy” near 0.075, cut for the highest 2% near 0.095. This is one part of a sample in which the highest values are shown more often than they occur.

What follows are sequences tested against MaxL homodimer (Homo sapiens, UniProt P61244 1-160) (assay: universal protein-binding microarray (PBM); PBS-based mixture, 10 nM His-tagged protein dimer, 2% milk, 200 ng/uL BSA, 50 ng/uL salmon testes DNA, 0.02% TX-100; detection with Alexa 488 anti-His antibody;; high values mean tight binding). Conditions: protein: recombinant; tags: C-terminal His-tag (pET21a); chain copies: 2; dsDNA, one strand shown.
Sequence of MaxL homodimer (P61244 whole entry): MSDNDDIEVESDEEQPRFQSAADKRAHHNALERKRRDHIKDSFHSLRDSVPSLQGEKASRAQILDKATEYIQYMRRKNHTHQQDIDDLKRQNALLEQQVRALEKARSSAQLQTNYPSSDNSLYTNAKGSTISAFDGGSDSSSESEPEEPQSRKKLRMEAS
How it was run: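 Binding occupancy is a fluorescence intensity normalised to the intensity of the highest-ranked sequence word. Those intensities came from 8-mers on Agilent 4 x 44 K 'all 10-mer' universal arrays incubated with 10 nM His-tagged protein dimer. Bound protein was detected with 10 ng/μL fluorophore-conjugated anti-His antibody before scanning on a GenePix 4400A.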

Row | Sequence | binding signal
1 | AATCATGA | 0.0851 normalized occupancy
2 | ACGTGTTA | 0.109 normalized occupancy
3 | GAGTCTGA | 0.0726 normalized occupancy
4 | ACCGATAC | 0.075 normalized occupancy
5 | CAACGCTA | 0.0734 normalized occupancy
6 | CTTCCCCA | 0.0787 normalized occupancy
7 | TCGTAAAA | 0.0794 normalized occupancy
8 | ATTGCGAA | 0.074 normalized occupancy
9 | AAGTGTGG | 0.0819 normalized occupancy
10 | GTATTGAC | 0.0759 normalized occupancy
11 | ACTTAAAT | 0.0746 normalized occupancy
12 | GTCACTAA | 0.0757 normalized occupancy
13 | ACCTAAGT | 0.0745 normalized occupancy
14 | AACCACTA | 0.0774 normalized occupancy
15 | GGTTTGTA | 0.0749 normalized occupancy
16 | ACGCCTCC | 0.0771 normalized occupancy
17 | ATTGGAAC | 0.076 normalized occupancy
18 | AACGTCCA | 0.0778 normalized occupancy
19 | TAACTAGA | 0.0765 normalized occupancy
20 | CCGACGAC | 0.0752 normalized occupancy
21 | CTGACACC | 0.0794 normalized occupancy
22 | CACCTGGA | 0.0905 normalized occupancy

Row | Sequence | binding signal
23 | ATAGCGTA | 0.0819 normalized occupancy
24 | CCCCCACA | 0.0839 normalized occupancy
25 | ACATGGGT | 0.1 normalized occupancy
26 | AAGTTAGA | 0.0733 normalized occupancy
27 | TCGACAGA | 0.0736 normalized occupancy
28 | ATGTGGCG | 0.0879 normalized occupancy
29 | AAGTGCAC | 0.0774 normalized occupancy
30 | AACACGGT | 0.0777 normalized occupancy
31 | AACCACAA | 0.0762 normalized occupancy
32 | AGATGCCA | 0.0772 normalized occupancy
33 | CAAATGAG | 0.0793 normalized occupancy
34 | ATGCATCA | 0.0872 normalized occupancy
35 | CCGTGTCG | 0.075 normalized occupancy
36 | ACCCCGTA | 0.0818 normalized occupancy
37 | AATGCACG | 0.0974 normalized occupancy
38 | CACGACAC | 0.0789 normalized occupancy
39 | AGTCGTGA | 0.0749 normalized occupancy
40 | AACCACGC | 0.0983 normalized occupancy
41 | ACTTGACG | 0.0741 normalized occupancy
42 | CGCGCGTC | 0.075 normalized occupancy
43 | ACGCATGG | 0.136 normalized occupancy
44 | GGGCTGTA | 0.0762 normalized occupancy

Row | Sequence | binding signal
45 | AGTACAGG | 0.0787 normalized occupancy
46 | AAGGTGTA | 0.0773 normalized occupancy
47 | TCAGACGA | 0.0739 normalized occupancy
48 | ACTCACTC | 0.0763 normalized occupancy
49 | CACGAGCG | 0.082 normalized occupancy
50 | CACGAGGG | 0.134 normalized occupancy
51 | AGTCTCGA | 0.0741 normalized occupancy
52 | ACATGGAG | 0.0868 normalized occupancy
53 | ATGATAAG | 0.0844 normalized occupancy
54 | CATCCCTC | 0.0774 normalized occupancy
55 | GTGTGCTA | 0.0884 normalized occupancy
56 | CAAGTGGC | 0.0744 normalized occupancy
57 | TACGTGAA | 0.0794 normalized occupancy
58 | GCGACAGC | 0.0756 normalized occupancy
59 | ACACGAGA | 0.0977 normalized occupancy
60 | ATAATGCC | 0.0813 normalized occupancy
61 | GAACCAAC | 0.0752 normalized occupancy
62 | ACGCACGC | 0.109 normalized occupancy
63 | ACTAGTCA | 0.0755 normalized occupancy
64 | CACATTGG | 0.0977 normalized occupancy
65 | TCATGCGA | 0.0877 normalized occupancy
66 | CTGACTAA | 0.0729 normalized occupancy

Row | Sequence | binding signal
67 | ATGGCACG | 0.0985 normalized occupancy
68 | CCATGTTC | 0.0828 normalized occupancy
69 | ACCAAGCA | 0.081 normalized occupancy
70 | ATCACGGC | 0.0739 normalized occupancy
71 | CAGGTGGA | 0.0861 normalized occupancy
72 | AGTGCGCC | 0.0735 normalized occupancy
73 | AAGTGAAG | 0.076 normalized occupancy
74 | CACGAGGA | 0.137 normalized occupancy
75 | ACCACGGG | 0.0834 normalized occupancy
76 | ACGTGTTG | 0.109 normalized occupancy
77 | GACAGTAA | 0.0794 normalized occupancy
78 | AATAGTAA | 0.0776 normalized occupancy
79 | AAACCATA | 0.0792 normalized occupancy
80 | ATGAGAAA | 0.0743 normalized occupancy
81 | AGGAAAAC | 0.075 normalized occupancy
82 | CACGCGAC | 0.131 normalized occupancy
83 | AATTACGG | 0.0744 normalized occupancy
84 | CATGCGGC | 0.121 normalized occupancy
85 | GTAACACA | 0.0828 normalized occupancy
86 | GTCATGAC | 0.0806 normalized occupancy
87 | AAGCATTC | 0.0773 normalized occupancy
88 | CGTGTGAC | 0.0871 normalized occupancy

Row | Sequence | binding signal
89 | AATCGAAA | 0.0785 normalized occupancy
90 | CAGCATAA | 0.0808 normalized occupancy
91 | CTCCAGTA | 0.0743 normalized occupancy
92 | CACACGAC | 0.0877 normalized occupancy
93 | CCGTGATC | 0.0778 normalized occupancy
94 | CTGCATGC | 0.1 normalized occupancy
95 | CGTACTGA | 0.0729 normalized occupancy
96 | ATGCATGC | 0.126 normalized occupancy
97 | CACGAGGC | 0.134 normalized occupancy
98 | AGTGCATC | 0.0772 normalized occupancy
99 | CCTGCTAC | 0.0758 normalized occupancy
100 | CGCAAGAG | 0.0757 normalized occupancy
101 | CTACTAGA | 0.0787 normalized occupancy
102 | TAATTGCA | 0.0767 normalized occupancy
103 | CCGCGTGC | 0.145 normalized occupancy
104 | ATACGAGG | 0.084 normalized occupancy
105 | AATGGCAA | 0.0742 normalized occupancy
106 | AAAACATA | 0.0798 normalized occupancy
107 | CACCACGC | 0.119 normalized occupancy
108 | ATTAAGGA | 0.0744 normalized occupancy
109 | AAACGTTA | 0.0739 normalized occupancy
110 | ATGTCACG | 0.101 normalized occupancy
